Screening results (PubChem BioAssay)
PPARg SRC1 recr: agonists of human PPARgamma SRC-1 coactivator recruitment. P37231. PPARgamma-SRC-1 coactivator recruitment biochemical assay. activation, % at 8 µM. 200,000 tested, 0.41% active; in the data active = activation above about 19%
Target sequence (P37231 whole entry, looked up): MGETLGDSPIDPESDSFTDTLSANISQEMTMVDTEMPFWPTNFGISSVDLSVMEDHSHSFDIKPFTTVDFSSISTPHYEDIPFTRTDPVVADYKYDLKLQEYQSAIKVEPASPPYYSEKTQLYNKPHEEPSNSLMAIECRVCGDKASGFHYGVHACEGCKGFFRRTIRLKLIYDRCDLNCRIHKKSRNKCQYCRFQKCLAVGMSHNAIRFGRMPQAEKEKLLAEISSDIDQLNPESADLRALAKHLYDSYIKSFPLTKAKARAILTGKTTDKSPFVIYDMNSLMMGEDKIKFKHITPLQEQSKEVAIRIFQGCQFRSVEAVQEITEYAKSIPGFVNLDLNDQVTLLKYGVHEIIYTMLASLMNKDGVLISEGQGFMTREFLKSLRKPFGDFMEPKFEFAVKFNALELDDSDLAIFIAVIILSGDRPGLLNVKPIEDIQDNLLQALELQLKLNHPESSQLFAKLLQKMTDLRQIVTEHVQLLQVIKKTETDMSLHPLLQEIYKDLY
SRC1 TRFRET art: TR-FRET artefact, counter-screen to PPARgamma/SRC-1 agonist assay; TR-FRET detection artefact counter-screen, emission ratio; hits give high values; TR-FRET ratio at 8 µM; 99,000 tested, 0.34% active; AID 1051; in the data active = TR-FRET ratio above about 2300
SRC3 TRFRET art: TR-FRET artefact, counter-screen to PPARgamma/SRC-3 agonist assay; TR-FRET ratio at 8 µM; 99,000 tested, 0.39% active; AID 1048; PPARgamma/SRC-3 format; hits give high values
SRC2 TRFRET art: flags TR-FRET format artefacts in PPARgamma SRC-2 recruitment agonist screen; TR-FRET artefact counter-screen; hits give high values; TR-FRET ratio at 8 µM; 200,000 tested, 0.4% active; AID 1049
PPARg SRC3 recr: agonists of human PPARgamma SRC-3 coactivator recruitment. biochemical PPARgamma/SRC-3 coactivator recruitment assay. activation, % at 8 µM. 200,000 tested, 0.26% active; in the data active = activation above about 23%
PPARg SRC-2 ag: PPARgamma-driven SRC-2 recruitment agonism | P37231 | PPARgamma LBD-SRC-2 recruitment, biochemical | activation, % at 8 µM | 200,000 tested, 0.34% active | AID 1032; in the data active = activation above about 22%
Each line names hits and unclear results; the compound was inactive in the other large screens. Shown are actives, neighbours in structure and some others; about 0.84% of the full set was active somewhere. Cut-off read from the data, not from the text of the source, unless noted: active = TR-FRET ratio above about 2000; inactive = the rest.

Cc1ccc(S(=O)(=O)N2CCN(C3CCN(Cc4ccccc4)CC3)CC2)cc1	none
Cc1ccc(-c2csc3nc[nH]c(=S)c23)cc1C	none
CC(C)(O)C#Cc1ccc(CN2CCN(C3CCCCC3)C(CCO)C2)cc1 (stereo not drawn)	PPARg SRC1 recr 24, SRC1 TRFRET art 2568
CC(=O)OCC(=O)Nc1cc(S(=O)(=O)N2CCCCCC2)ccc1Cl	none
CCOC(=O)c1cc(-c2ccc(C)cc2)n(CC(=O)NCc2ccco2)c1C	none (no result: SRC1 TRFRET art, SRC3 TRFRET art)
Cn1c(SCC(=O)N2c3ccccc3Sc3ccccc32)nnc1-c1ccco1	none (no result: SRC1 TRFRET art, SRC3 TRFRET art)
Cc1ccc(-n2c(SCC(=O)Nc3cc(S(=O)(=O)N4CCOCC4)ccc3Cl)nc3ccccc3c2=O)cc1	none
COc1ccc(CCN(Cc2nc3ccccc3c(=O)[nH]2)C(=O)c2ccco2)cc1OC	PPARg SRC1 recr 20 (no result: SRC1 TRFRET art, SRC3 TRFRET art)
Cc1c(Br)c([N+](=O)[O-])nn1C(C)C(=O)NCc1cccnc1 (stereo not drawn)	none (no result: SRC1 TRFRET art, SRC3 TRFRET art)
Cc1c(Cl)cccc1NC(=O)CCCn1nc([N+](=O)[O-])cc1C	SRC2 TRFRET art 2111
Cc1c(C(=O)Nc2nccs2)sc2nc(-c3cccs3)cc(C(F)(F)F)c12	SRC2 TRFRET art 2020 (no result: SRC1 TRFRET art, SRC3 TRFRET art)
N#CC1=C2SCN(c3ccccc3)CN2C(=O)CC1c1c(Cl)cccc1Cl (stereo not drawn)	none (no result: SRC1 TRFRET art, SRC3 TRFRET art)
CCn1c(=NC(=O)c2ccc(S(=O)(=O)N(C)C)cc2)sc2cccc(OC)c21	none
Cc1cc(=O)n(C)c(=O)n1CCCCOc1cccc([N+](=O)[O-])c1	none
O=C(Nc1ccc2nc(-c3ccccc3)oc2c1)c1ccco1	none (no result: SRC1 TRFRET art, SRC3 TRFRET art)
CCOC(=O)C1=C(O)/C(=C/c2cccc(OC)c2O)N=C1C	SRC3 TRFRET art 2061
Cc1cc2nc(-c3ccc(SCC(=O)Nc4ccc5c(c4)OCCO5)nc3)[nH]c2cc1C	SRC2 TRFRET art 2267 (no result: SRC1 TRFRET art, SRC3 TRFRET art)
CCOCc1nnc(NC(=O)c2cc(OC)c(OC)c(OC)c2)s1	none
O=C(CSc1nc2ccccc2c(=O)n1-c1ccc(F)cc1)Nc1ccc(Cl)c(S(=O)(=O)N2CCOCC2)c1	SRC3 TRFRET art 2299, SRC2 TRFRET art 2212
CC1CCCN(C(=O)c2cc(F)c(F)cc2Cl)C1 (stereo not drawn)	none (no result: SRC1 TRFRET art, SRC3 TRFRET art)
COc1ccccc1C(=O)Nc1nnc(-c2ccco2)s1	none (no result: SRC1 TRFRET art, SRC3 TRFRET art)
Cc1ccc2[nH]c3c(c2c1)CCN1C(=O)OC(C)(C)C31C (stereo not drawn)	none
CCOC(=O)Cc1nc2nc(C)cc(C)n2n1	none
Cc1cc2nnc(SCC(=O)Nc3cc(S(=O)(=O)N4CCOCC4)ccc3Cl)n2c2ccccc12	SRC3 TRFRET art 2297
CC(C)c1nnc(NC(=O)c2cccc(NC(=O)C(F)(F)F)c2)s1	SRC2 TRFRET art 1976
Oc1ccc(Cl)cc1C1=NNC(c2cc(Br)cc3c2OCOC3)C1 (stereo not drawn)	SRC1 TRFRET art 2488
CC(C)(C)NC(=O)CSc1nc(O)cc(=O)n1-c1ccccc1F	PPARg SRC3 recr 29 (no result: SRC1 TRFRET art, SRC3 TRFRET art)
Cc1cc(SCC(=O)Nc2cccc(S(=O)(=O)N3CCOCC3)c2)nc2ccccc12	SRC3 TRFRET art 2197
O=C(CCCCCn1c(=S)[nH]c2ccc(N3CCOCC3)cc2c1=O)NCc1ccc2c(c1)OCO2	SRC3 TRFRET art 3424
Cc1ccccc1Cn1cc(NC(=O)c2cc3nc(-c4ccco4)cc(C(F)(F)F)n3n2)cn1	none (no result: SRC1 TRFRET art, SRC3 TRFRET art)
Cc1nn(-c2ccccn2)c2c1-c1nc(N)ncc1CC2	none (no result: SRC1 TRFRET art, SRC3 TRFRET art)
Cc1cc(C)n(CCc2nc(-c3ccco3)cs2)n1	none (no result: SRC1 TRFRET art, SRC3 TRFRET art)
CCCCn1c(=S)[nH]c2ccc(N3CCOCC3)cc2c1=O	none
CCN(CC)S(=O)(=O)c1cc(C(=O)Nc2ccccc2[N+](=O)[O-])ccc1Cl	none
CC1(C)Cc2c(C#N)c(SCC(=O)c3ccccc3)nc(N3CCOCC3)c2CO1	SRC2 TRFRET art 3056, PPARg SRC-2 ag 60 (no result: SRC1 TRFRET art, SRC3 TRFRET art)
CCc1nc(SCC(=O)Nc2ccc3c(c2)OCCO3)c2oc3ccccc3c2n1	PPARg SRC1 recr 67 (no result: SRC1 TRFRET art, SRC3 TRFRET art)
CC(=O)Nc1ccc(S(=O)(=O)N2CCN=C2SCc2cccnc2)cc1	none
CCCSc1nc(C)nc2c1c(=O)n(C)c(=O)n2C	PPARg SRC1 recr 24 (no result: SRC1 TRFRET art, SRC3 TRFRET art)
COc1ccc(-c2noc(Cc3ccccc3OC)n2)cc1	PPARg SRC3 recr 26 (no result: SRC1 TRFRET art, SRC3 TRFRET art)
O=C(Cn1nc(-c2ccc3c(c2)OCCO3)ccc1=O)Nc1ccc(N2CCOCC2)cc1	none (no result: SRC1 TRFRET art, SRC3 TRFRET art)
COc1ccc(-c2noc(Cc3cccs3)n2)cc1	none (no result: SRC1 TRFRET art, SRC3 TRFRET art)
O=C(CSc1nc2ccccc2s1)Nc1cc(S(=O)(=O)N2CCOCC2)ccc1Cl	SRC3 TRFRET art 2069
CCOC(=O)Cc1csc(NC(=O)COc2ccc(OC)cc2)n1	none (no result: SRC1 TRFRET art, SRC3 TRFRET art)
O=C(CSc1ncnc2scc(-c3ccccc3)c12)N1CCN(c2ccccc2F)CC1	SRC3 TRFRET art 2200
Cc1cc(NC(=O)CN2C(=O)NC3(CCC(C)CC3)C2=O)no1 (stereo not drawn)	PPARg SRC-2 ag 22
CC1CCc2sc(C(=O)Nc3nnc(SCc4ccc(F)cc4)s3)cc2C1 (stereo not drawn)	SRC2 TRFRET art 2241 (no result: SRC1 TRFRET art, SRC3 TRFRET art)
Cc1nn(CCc2nc(-c3ccco3)cs2)c2[nH]c(=O)cc(C(F)(F)F)c12	SRC3 TRFRET art 2055
COc1ccc(NC(=O)CSc2ccc3c(c2)OCCO3)cc1OC	none (no result: SRC1 TRFRET art, SRC3 TRFRET art)
COc1ccc(-n2nnc3c(=O)n(CC(=O)NCC4CCCO4)cnc32)cc1 (stereo not drawn)	none (no result: SRC1 TRFRET art, SRC3 TRFRET art)
CN(C)c1ccc(N/C=C/C(=O)c2ccccc2)cc1	none (no result: SRC1 TRFRET art, SRC3 TRFRET art)
N#CC1=C2SCN(c3ccccc3)CN2C(=O)CC1c1cccs1 (stereo not drawn)	SRC2 TRFRET art 2021 (no result: SRC1 TRFRET art, SRC3 TRFRET art)
COc1ccc(-c2cc(C(F)F)n3ncc(C(=O)N4CCCc5ccccc54)c3n2)cc1	PPARg SRC3 recr 26
O=C(CSc1ccc2nnc(-c3ccc(Cl)cc3)n2n1)N1CCCc2ccccc21	SRC2 TRFRET art 3594, PPARg SRC-2 ag 46
CCC(C)NC(=O)Cn1c(=O)n(CCCC(=O)NCc2ccccc2Cl)c(=O)c2ccccc21 (stereo not drawn)	PPARg SRC-2 ag 22 (no result: SRC1 TRFRET art, SRC3 TRFRET art)
Cc1cc(SCC(=O)c2cc3ccccc3o2)nc2ccccc12	SRC2 TRFRET art 2575 (no result: SRC1 TRFRET art, SRC3 TRFRET art)
Cc1cccc(N2CCN(C(=O)c3ccncc3)CC2C)c1 (stereo not drawn)	none (no result: SRC1 TRFRET art, SRC3 TRFRET art)
CCc1cc2c(=O)n(CCC(C)C)c(=S)[nH]c2s1	SRC2 TRFRET art 1976
COc1ccccc1/C=N/NC(=O)c1ccc(Br)cc1	SRC1 TRFRET art 2364
CNC(=S)N1N=C(c2ccc(C)cc2)CC1c1ccc(OC)c(OC)c1 (stereo not drawn)	none
O=c1c2cc(N3CCOCC3)ccc2[nH]c(=S)n1Cc1ccc(Cl)cc1	none (no result: SRC1 TRFRET art, SRC3 TRFRET art)
CSc1nsc(/C=C/Nc2ccc(F)cc2F)c1C#N	none
CCCCc1c(C)nc2ccc(Br)cc2c1SCCC#N	SRC3 TRFRET art 2091, SRC2 TRFRET art 2017
CN(C)c1ncc(C2=C(Cl)C(=O)C(N3CCCC3)=C(Cl)C2=O)s1	PPARg SRC1 recr 26 (no result: SRC1 TRFRET art, SRC3 TRFRET art)
O=C(COC(=O)c1sc2ccccc2c1Cl)NC1CCCCC1	SRC2 TRFRET art 4050, PPARg SRC-2 ag 115
Cc1nc2nc(C)c(CCC(=O)NCc3ccc4c(c3)OCO4)c(C)n2n1	none (no result: SRC1 TRFRET art, SRC3 TRFRET art)
COCc1c(C(=O)OC)nnn1-c1ccccc1	PPARg SRC1 recr 94 (no result: SRC1 TRFRET art, SRC3 TRFRET art)
Cc1c(-c2ccccc2)sc2nc[nH]c(=S)c12	SRC3 TRFRET art 2134
COc1ccc(-n2nc(C(=O)NCC(=O)Nc3ccccn3)c3ccccc3c2=O)cc1Cl	PPARg SRC1 recr 23 (no result: SRC1 TRFRET art, SRC3 TRFRET art)
